{
  "source": "PubChem BioAssay",
  "note": "A number with no mark means an inactive call.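 The calls were made as follows: active = inhibition above 50%; inactive = the rest.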",
  "data": [
    {"experiment": "human hepatoma cell viability loss – ATP luminescence, cytotoxicity control for P. falciparum antimalarial project, primary screen (AID 2303);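 also: 0% = DMSO wells and 100% = digitonin-killed cells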", "settings": "HepG2 viability, 24-48 h, at 10 µM, hits give high values", "units": {"inhibition": "%"}, "values": [
      {"smiles": "COc1ccc(C(=O)NC2CCN(c3ccnc4cc(Cl)ccc34)C2)cc1", "note": "(centres undefined)", "inhibition": 31},
      {"smiles": "CC(C)(C)NCc1cc(Nc2ccnc3cc(Cl)ccc23)ccc1F", "inhibition": 21},
      {"smiles": "O=C(NC1CCC(CCN2Cc3ccc(Br)cc3C2)CC1)c1cccc(-c2cccnc2)c1", "note": "(centres undefined)", "inhibition": 14},
      {"smiles": "CC(C)Nc1nc(NCCc2cnc[nH]2)nc(NCc2ccc(Cl)c(Cl)c2)n1", "inhibition": -3},
      {"smiles": "N#Cc1ccc(N(CCNS(=O)(=O)c2cc(Br)c(Cl)s2)Cc2ccccc2C(F)(F)F)cc1C(F)(F)F", "inhibition": 3},
      {"smiles": "COCCCNc1sc(S(=O)(=O)c2ccccc2)nc1S(=O)(=O)c1ccc(C)cc1", "inhibition": 7},
      {"smiles": "O=C(/C=C/c1ccc(Cl)cc1)NCCCCCN1CCC(C(=O)Nc2ccc(Cl)cc2)CC1", "inhibition": 27},
      {"smiles": "O=C(NCCCNc1nc2ccccc2[nH]1)c1cccc(OC(F)(F)F)c1", "inhibition": 12},
      {"smiles": "NC(=O)c1cccc(CNCc2ccc(-c3cccc(-c4nc5ccccc5[nH]4)c3)cc2)c1", "inhibition": 29},
      {"smiles": "C[C@@H]1CN(c2ncc(-c3ccc(CNC4Cc5ccccc5C4)cc3)cn2)C[C@H](C)N1", "inhibition": 27},
      {"smiles": "Oc1ccc(-c2ccccc2)cc1CN1CCCCCC1", "inhibition": 6},
      {"smiles": "Cc1cccc(Cn2c(C(N)=O)nn(-c3ccc([N+](=O)[O-])cc3C#N)c2=S)c1", "inhibition": 1},
      {"smiles": "O=C(Nc1ccncc1)c1cc(C(=O)Nc2ccncc2)cc([N+](=O)[O-])c1", "inhibition": 1},
      {"smiles": "CC(C)(C)C(Cn1ccnc1)NCc1cn[nH]c1-c1ccc(-c2ccccc2)cc1", "note": "(centres undefined)", "inhibition": 15}
    ]}
  ]
}
